ROC1-CUL1 inh: inhibitors of human ROC1-CUL1 ubiquitin ligase activity | E3 ubiquitin-protein ligase RBX1 (Homo sapiens) + Cullin-1 (Homo sapiens), P62877+Q13616 | in vitro K48 di-Ub FRET, acceptor:donor ratio, 45 min | inhibition, % at 10 µM | 0.6% of 140,000 active; in the data active = inhibition above about 25%
Large screens that a line does not name were inactive. Shown is part of a subset that was picked to be rich in hits.

C=CCOc1cccc(/C=C2\N=C(c3ccc(Br)cc3)OC2=O)c1	none
COc1cc(C=C2C(=O)c3ccccc3C2=O)cc(Br)c1OCC(=O)O	ROC1-CUL1 inh 76
Cc1c(N=NC2C(=O)N(c3ccccc3)N=C2N)c(=O)n(-c2ccccc2)n1C (stereo not given)	none
COc1ccc(-c2cc(-c3cccs3)c(C#N)c(SCC(=O)OC(C)(C)C)n2)cc1	none
CCOCC(=O)Nc1nnc(CC)s1	none
COc1ccc2c(c1)C(O)(C(F)(F)F)C(=O)O2 (stereo not given)	none
CCN=C1CC=CC=C(C(=O)/C=C/c2ccc(C#N)cc2)C1=O	none
O=C1NN(c2ccccc2)C(=O)/C1=C/c1cc(Br)ccc1OCc1c(Cl)cccc1Cl	none
Cc1ccccc1N=C1CC=CC=CC1=O	none
O=C(Cc1ccccc1)Nc1cc(Cl)ccc1O	none
COc1ccc(-c2nc3cc(C)ccc3o2)cc1N=Cc1cc2c(cc1[N+](=O)[O-])OCO2	none
CN=C1CC=CC=C(C(=O)/C=C/c2cccc(C(F)(F)F)c2)C1=O	ROC1-CUL1 inh 81
COc1ccc(CCNc2ncnc3sc(-c4ccccc4)cc23)cc1OC	none
CC1=C(SCc2ccccc2)C(=O)c2ccccc2C1=O	ROC1-CUL1 inh 37
O=S(=O)(c1c(F)c(F)c(F)c(F)c1F)C(F)F	ROC1-CUL1 inh 103
CCOCC(=O)Nc1ccccc1OC	none
O=C(Cc1ccccc1Cl)c1ccc(O)c(O)c1O	ROC1-CUL1 inh 101
Cc1ccc2nc(/C(C#N)=C/c3ccccc3Cl)[nH]c2c1	none
CCCOc1ccccc1C1C(C(=O)Nc2ccccc2)C(C)=Nc2nnnn21 (stereo not given)	none
O=C(CCc1cnccn1)N1CCCC(CCc2ccccc2)C1 (stereo not given)	none
CCOc1cc(/C=C2\C(=O)NN(c3ccccc3)C2=O)cc(Br)c1OCc1c(Cl)cccc1Cl	ROC1-CUL1 inh 28
COc1cc(/C=C2\C(=O)N(c3ccc(S(N)(=O)=O)cc3)N=C2C)cc(Br)c1OCC(C)C	none
Cc1ccc(-c2csc(NC(=O)CSc3nc4ccccc4s3)n2)cc1	none
Cc1ccc(Cl)cc1Nc1nnc(C)c(=O)[nH]1	none
CCc1cc2c(=O)c(-c3ccc4c(c3)OCCCO4)coc2cc1OCC(=O)c1ccc(Cl)cc1	none
C#CCN(Cc1ccco1)C(=O)C1CCCN(C2CCN(C(C)C)CC2)C1 (stereo not given)	none
O=C1c2ccccc2OC(c2ccccc2)N1NCc1ccccc1 (stereo not given)	none
CNC(=S)N/N=C\c1ccc(OCC(=O)Nc2ccccc2OC)cc1	none
COC(=O)c1cccc(-n2c(C)cc(/C=C3\SC(=O)N(Cc4ccc(F)cc4)C3=O)c2C)c1	none
N#CC1C(=N)Oc2cc(O)c(C=Nc3cccc(F)c3)cc2C1c1ccco1 (stereo not given)	ROC1-CUL1 inh 48
Cc1nn(Cc2ccccc2)c(C)c1NC(=O)c1ccnn1C	none
COCC1CCN(c2nncc(-c3ccc4c(c3)OCO4)n2)C1 (stereo not given)	none
COc1cc(SC)ccc1C(=O)NC1CCCC1	none
CN1CCN(C(=O)/C=C2/c3ccccc3CSc3ccccc32)CC1	none
CCOc1cc(/C=C2\C(=O)NN(c3ccccc3)C2=O)cc(Cl)c1OCCOc1ccc(OC)cc1	none
COc1cc(/C=C2/C(=O)NN(c3ccc(C)c(Cl)c3)C2=O)cc(Cl)c1O	none
CN(Cc1ccccc1)C1(C(=O)N2CCC[C@H]2CO)Cc2ccccc2C1	none
Cc1ccccc1NC(=O)Cc1cccs1	none
CC(=Nc1ccc2[nH]c(C)c(-c3ccccc3)c2c1)N(C)C	none
COc1cc(/C=C2\C(=O)NN(c3ccccc3)C2=O)ccc1OCCOCCOc1ccccc1C	none
COCC(=O)Nc1ccc(Cl)c(Cl)c1	none
CCCCCCCC(=O)Nc1ccc(N(C)C)cc1	none
CCCN(CCC)c1ccc(/C=C2/N=C(c3ccccc3)OC2=O)cc1	ROC1-CUL1 inh 42
COc1cccc(N2CC(NC(=O)/C=C\c3ccc(OC)c(OC)c3)CC2=O)c1 (stereo not given)	none
Oc1c(Cl)c(Cl)c2c(c1Cl)CC(Nc1ccc3ncccc3c1)O2 (stereo not given)	ROC1-CUL1 inh 81
CN(CCC1CCOCC1)C(=O)c1csc2nc(-c3ccc(F)cc3)cn12	none
COc1cc(/C=C2\C(=O)NN(c3ccccc3)C2=O)cc(Cl)c1OCc1ccc(Cl)c(Cl)c1	ROC1-CUL1 inh 57
Oc1ccc(Cl)c(C2Nc3ccccc3-c3nnc(SCc4ccccc4F)nc3O2)c1 (stereo not given)	none
O=C1N(CCc2ccccc2)CCCC1(O)CNC1CCCCC1 (stereo not given)	none
CCC(=O)N1C(=O)c2c(C)nc3sc4c(c3c2N=C(CC)N1C(=O)CC)CC(C)(C)OC4	none
CCOc1cc(/C=C2\C(=O)NN(c3ccccc3)C2=O)cc(Br)c1OCc1ccc(Cl)c(Cl)c1	none
CCOC(=O)c1ccc(N=C(CC)C2N=C(c3ccccc3)OC2=O)cc1 (stereo not given)	none

Source: PubChem BioAssay (Pan Lab, Icahn School of Medicine at Mount Sinai)
